Holding throughout (assay): DAPPL (digital affinity profiling via proximity ligation, sequencing); 10 mM Tris-HCl pH 7.5, 50 mM NaCl, 1 mM DTT, 4% glycerol, room temperature, 30 min; GST-TFs on glutathione beads, 16-mer random dsDNA library, 0.1% formaldehyde crosslink after washing; high values mean tight binding
Holding throughout (conditions): protein: recombinant; tags: N-terminal GST; dsDNA, one strand shown

The target in one assay is T1, FLI1 (Homo sapiens, UniProt Q01543 1-452).
T1 sequence: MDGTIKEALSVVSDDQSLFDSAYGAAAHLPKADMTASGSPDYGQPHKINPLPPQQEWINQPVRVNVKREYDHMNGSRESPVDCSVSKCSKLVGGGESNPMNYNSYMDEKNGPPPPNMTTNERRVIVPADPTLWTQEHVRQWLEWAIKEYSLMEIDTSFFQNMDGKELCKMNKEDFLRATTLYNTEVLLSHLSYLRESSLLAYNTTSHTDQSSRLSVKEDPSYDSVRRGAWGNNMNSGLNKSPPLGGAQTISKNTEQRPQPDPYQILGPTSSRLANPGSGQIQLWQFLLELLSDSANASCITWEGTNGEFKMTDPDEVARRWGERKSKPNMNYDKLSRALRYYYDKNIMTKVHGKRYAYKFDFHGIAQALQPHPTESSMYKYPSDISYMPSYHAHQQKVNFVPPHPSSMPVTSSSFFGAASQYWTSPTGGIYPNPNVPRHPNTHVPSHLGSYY
In short, it runs like this: (§1)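 Binding signal is given per hexamer as its read frequency for a factor divided by its frequency in the tag-only sample. GST-fused human transcription factors were expressed in yeast, captured on glutathione beads, barcoded with DNA and pooled with that sample, then incubated with 200 nmole of a 16-mer random double-stranded DNA library in Tris/NaCl/DTT/glycerol buffer for 30 min at room temperature. The pools were then washed, crosslinked, proximity-ligated, amplified by PCR and sequenced on an Illumina NextSeq500.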

A further assay deals with T2, ELK1 (Homo sapiens, UniProt P19419 1-428).
T2 sequence: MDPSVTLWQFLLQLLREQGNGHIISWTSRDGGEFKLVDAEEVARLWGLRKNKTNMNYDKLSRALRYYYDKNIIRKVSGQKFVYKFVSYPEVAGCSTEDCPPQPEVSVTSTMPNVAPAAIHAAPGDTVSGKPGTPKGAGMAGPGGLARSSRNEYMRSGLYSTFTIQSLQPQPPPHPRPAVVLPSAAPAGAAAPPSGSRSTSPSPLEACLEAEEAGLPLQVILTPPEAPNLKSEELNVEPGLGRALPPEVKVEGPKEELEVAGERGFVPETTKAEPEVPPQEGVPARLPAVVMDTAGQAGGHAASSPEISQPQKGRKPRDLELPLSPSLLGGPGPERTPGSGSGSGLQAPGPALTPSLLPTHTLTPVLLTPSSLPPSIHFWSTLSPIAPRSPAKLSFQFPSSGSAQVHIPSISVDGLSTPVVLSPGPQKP
Summed up: as §1

The target of another assay is T3, GABPA (Homo sapiens, UniProt Q06546 1-454).
T3 sequence: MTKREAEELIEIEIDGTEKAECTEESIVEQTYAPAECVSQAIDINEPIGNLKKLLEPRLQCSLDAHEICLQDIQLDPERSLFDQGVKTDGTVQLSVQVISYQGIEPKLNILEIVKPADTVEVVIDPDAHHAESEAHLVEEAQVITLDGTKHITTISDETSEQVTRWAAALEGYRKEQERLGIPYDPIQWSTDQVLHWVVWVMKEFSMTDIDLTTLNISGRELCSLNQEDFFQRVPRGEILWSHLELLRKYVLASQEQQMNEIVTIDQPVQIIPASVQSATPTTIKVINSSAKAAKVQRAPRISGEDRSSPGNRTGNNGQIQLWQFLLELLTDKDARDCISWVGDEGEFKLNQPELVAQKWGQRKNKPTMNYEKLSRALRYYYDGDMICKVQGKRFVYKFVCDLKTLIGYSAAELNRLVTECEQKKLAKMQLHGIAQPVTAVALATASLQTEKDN
Summed up: as §1

The target in the next assay is T4, ERG (Homo sapiens, UniProt P11308 1-479).
T4 sequence: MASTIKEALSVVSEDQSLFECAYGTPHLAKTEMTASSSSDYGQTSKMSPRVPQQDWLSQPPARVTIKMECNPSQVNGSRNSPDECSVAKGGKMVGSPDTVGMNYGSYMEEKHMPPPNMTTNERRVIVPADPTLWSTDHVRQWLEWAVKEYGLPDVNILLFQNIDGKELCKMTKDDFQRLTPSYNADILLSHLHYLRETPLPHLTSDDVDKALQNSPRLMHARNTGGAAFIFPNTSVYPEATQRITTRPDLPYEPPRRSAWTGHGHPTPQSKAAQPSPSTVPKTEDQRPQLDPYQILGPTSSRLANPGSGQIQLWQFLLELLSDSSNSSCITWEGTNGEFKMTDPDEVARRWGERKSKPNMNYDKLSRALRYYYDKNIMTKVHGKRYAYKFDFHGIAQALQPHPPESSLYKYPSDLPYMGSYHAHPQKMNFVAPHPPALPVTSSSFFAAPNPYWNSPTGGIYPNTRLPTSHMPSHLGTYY
Summed up:
as §1

A further assay addresses ELF1 (Homo sapiens, UniProt P32519 1-619). In short, it runs like this: as §1
A further assay deals with T5, EHF (Homo sapiens, UniProt Q9NZC4 1-300).
T5 sequence: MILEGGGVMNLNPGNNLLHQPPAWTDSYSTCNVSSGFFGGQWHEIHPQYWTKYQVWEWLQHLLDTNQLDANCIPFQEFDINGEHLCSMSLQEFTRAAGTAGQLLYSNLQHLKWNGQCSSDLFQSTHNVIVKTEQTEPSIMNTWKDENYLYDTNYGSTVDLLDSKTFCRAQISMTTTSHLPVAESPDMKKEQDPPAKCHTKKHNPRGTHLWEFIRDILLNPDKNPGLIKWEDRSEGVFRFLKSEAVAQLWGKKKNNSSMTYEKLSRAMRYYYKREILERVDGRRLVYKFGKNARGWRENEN
Summed up:
as §1

Another assay deals with SPI1 (Homo sapiens, UniProt P17947 1-270). In short, it runs like this:
as §1

The target of the next assay is SPIB (Homo sapiens, UniProt Q01892 1-262). In short, it runs like this: as §1
A further assay addresses T6, ELK3 (Homo sapiens, UniProt P41970 1-407).
T6 sequence: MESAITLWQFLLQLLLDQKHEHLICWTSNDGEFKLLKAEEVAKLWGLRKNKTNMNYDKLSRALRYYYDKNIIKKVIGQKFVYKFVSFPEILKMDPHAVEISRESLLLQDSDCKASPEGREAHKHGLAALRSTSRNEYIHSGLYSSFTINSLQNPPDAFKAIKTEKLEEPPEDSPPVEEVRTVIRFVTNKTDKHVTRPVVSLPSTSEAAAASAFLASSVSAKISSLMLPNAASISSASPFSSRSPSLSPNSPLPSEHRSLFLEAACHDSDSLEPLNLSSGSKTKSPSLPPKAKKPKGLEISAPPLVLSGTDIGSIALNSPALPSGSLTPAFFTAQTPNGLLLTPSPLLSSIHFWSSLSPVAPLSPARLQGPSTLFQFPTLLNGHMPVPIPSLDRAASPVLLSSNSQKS
Summed up:
as §1

SPIB, sequence (Q01892 whole entry): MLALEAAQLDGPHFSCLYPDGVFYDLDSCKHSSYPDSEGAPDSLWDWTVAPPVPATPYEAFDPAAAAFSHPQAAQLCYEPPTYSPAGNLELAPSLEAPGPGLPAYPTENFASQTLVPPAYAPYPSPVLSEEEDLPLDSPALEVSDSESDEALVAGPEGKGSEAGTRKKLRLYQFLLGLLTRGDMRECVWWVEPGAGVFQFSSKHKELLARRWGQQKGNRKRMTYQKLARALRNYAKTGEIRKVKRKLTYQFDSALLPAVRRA
ELF1, sequence (P32519 whole entry): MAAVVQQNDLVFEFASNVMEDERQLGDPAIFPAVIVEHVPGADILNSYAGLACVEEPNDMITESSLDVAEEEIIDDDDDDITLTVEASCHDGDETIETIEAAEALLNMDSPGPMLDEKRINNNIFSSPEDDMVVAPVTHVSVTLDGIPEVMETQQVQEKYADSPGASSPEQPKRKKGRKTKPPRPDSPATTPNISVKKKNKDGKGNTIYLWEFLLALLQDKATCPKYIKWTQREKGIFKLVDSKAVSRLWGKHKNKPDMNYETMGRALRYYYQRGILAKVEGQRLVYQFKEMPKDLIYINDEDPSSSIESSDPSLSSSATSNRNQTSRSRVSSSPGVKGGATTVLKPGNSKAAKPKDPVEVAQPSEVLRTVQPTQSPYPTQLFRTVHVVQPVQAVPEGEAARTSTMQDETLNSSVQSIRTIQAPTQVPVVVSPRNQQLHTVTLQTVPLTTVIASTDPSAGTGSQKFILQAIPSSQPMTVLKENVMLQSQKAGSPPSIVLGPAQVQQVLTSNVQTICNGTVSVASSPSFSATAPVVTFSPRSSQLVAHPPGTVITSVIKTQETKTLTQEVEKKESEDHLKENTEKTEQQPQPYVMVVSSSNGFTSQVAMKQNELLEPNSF

With TCACCA, the binding signal with FLI1 is 1.18 fold enrichment (6-mer frequency, TF over GST control); with ELK1, 1.23 fold enrichment (6-mer frequency, TF over GST control); in the assay with GABPA, 1.12 fold enrichment (6-mer frequency, TF over GST control); with ERG it was 1.14 fold enrichment (6-mer frequency, TF over GST control); with ELF1, 1.18 fold enrichment (6-mer frequency, TF over GST control); with EHF, 1.06 fold enrichment (6-mer frequency, TF over GST control). Also, the binding signal in the assay with SPI1 was 1.21 fold enrichment (6-mer frequency, TF over GST control); in the assay with SPIB, 1.2 fold enrichment (6-mer frequency, TF over GST control); in the assay with ELK3 it was 1.22 fold enrichment (6-mer frequency, TF over GST control).

For ATGGAT, the binding signal was 1.06 fold enrichment (6-mer frequency, TF over GST control) with FLI1; 1.11 fold enrichment (6-mer frequency, TF over GST control) in the assay with ELK1; 1.18 fold enrichment (6-mer frequency, TF over GST control) with GABPA; 1.08 fold enrichment (6-mer frequency, TF over GST control) in the assay with ERG; 1.04 fold enrichment (6-mer frequency, TF over GST control) with ELF1; 1.09 fold enrichment (6-mer frequency, TF over GST control) in the assay with EHF. For the same sequence, the binding signal was 1.06 fold enrichment (6-mer frequency, TF over GST control) in the assay with SPI1; 1.14 fold enrichment (6-mer frequency, TF over GST control) with SPIB; 1.2 fold enrichment (6-mer frequency, TF over GST control) with ELK3.

CTGATT: the binding signal with FLI1 was 1.18 fold enrichment (6-mer frequency, TF over GST control); with ELK1 it was 1.21 fold enrichment (6-mer frequency, TF over GST control); with GABPA, 1.14 fold enrichment (6-mer frequency, TF over GST control); with ERG it was 1.2 fold enrichment (6-mer frequency, TF over GST control); in the assay with ELF1 it was 1.22 fold enrichment (6-mer frequency, TF over GST control); in the assay with EHF, 1.22 fold enrichment (6-mer frequency, TF over GST control). Further, the binding signal is 1.09 fold enrichment (6-mer frequency, TF over GST control) in the assay with SPI1; 1.21 fold enrichment (6-mer frequency, TF over GST control) with SPIB; 1.21 fold enrichment (6-mer frequency, TF over GST control) in the assay with ELK3.

AACTAA: the binding signal with FLI1 is 1.39 fold enrichment (6-mer frequency, TF over GST control); with ELK1 it was 1.27 fold enrichment (6-mer frequency, TF over GST control); in the assay with GABPA, 1.38 fold enrichment (6-mer frequency, TF over GST control); with ERG it was 1.33 fold enrichment (6-mer frequency, TF over GST control); with ELF1 it was 1.42 fold enrichment (6-mer frequency, TF over GST control); with EHF it was 1.42 fold enrichment (6-mer frequency, TF over GST control). The binding signal is 1.38 fold enrichment (6-mer frequency, TF over GST control) with SPI1; 1.41 fold enrichment (6-mer frequency, TF over GST control) with SPIB; 1.4 fold enrichment (6-mer frequency, TF over GST control) with ELK3.

Regarding AATTGC, the binding signal with FLI1 was 1.44 fold enrichment (6-mer frequency, TF over GST control); with ELK1 it was 1.42 fold enrichment (6-mer frequency, TF over GST control); with GABPA, 1.44 fold enrichment (6-mer frequency, TF over GST control); with ERG it was 1.3 fold enrichment (6-mer frequency, TF over GST control); in the assay with ELF1, 1.34 fold enrichment (6-mer frequency, TF over GST control); with EHF it was 1.38 fold enrichment (6-mer frequency, TF over GST control). Also, the binding signal in the assay with SPI1 was 1.43 fold enrichment (6-mer frequency, TF over GST control); in the assay with SPIB, 1.29 fold enrichment (6-mer frequency, TF over GST control); in the assay with ELK3, 1.46 fold enrichment (6-mer frequency, TF over GST control).

In the case of CACGAT, the binding signal with FLI1 was 1.4 fold enrichment (6-mer frequency, TF over GST control); with ELK1, 1.26 fold enrichment (6-mer frequency, TF over GST control); with GABPA, 1.33 fold enrichment (6-mer frequency, TF over GST control); with ERG it was 1.24 fold enrichment (6-mer frequency, TF over GST control); in the assay with ELF1 it was 1.27 fold enrichment (6-mer frequency, TF over GST control); with EHF, 1.32 fold enrichment (6-mer frequency, TF over GST control). Also, the binding signal with SPI1 is 1.27 fold enrichment (6-mer frequency, TF over GST control); in the assay with SPIB, 1.32 fold enrichment (6-mer frequency, TF over GST control); with ELK3 it was 1.25 fold enrichment (6-mer frequency, TF over GST control).

Regarding TTCTTT, the binding signal with FLI1 is 1.18 fold enrichment (6-mer frequency, TF over GST control); with ELK1 it was 1.13 fold enrichment (6-mer frequency, TF over GST control); with GABPA it was 1.21 fold enrichment (6-mer frequency, TF over GST control); with ERG, 1.27 fold enrichment (6-mer frequency, TF over GST control); with ELF1, 1.35 fold enrichment (6-mer frequency, TF over GST control); in the assay with EHF, 1.11 fold enrichment (6-mer frequency, TF over GST control). Besides, the binding signal with SPI1 is 1.23 fold enrichment (6-mer frequency, TF over GST control); with SPIB, 1.21 fold enrichment (6-mer frequency, TF over GST control); with ELK3, 1.17 fold enrichment (6-mer frequency, TF over GST control).
